Consider four molecules from the supplement of paper PMC9694430.

Holding throughout (experiment): thermal shift delta Tm vs DMSO control; higher = stronger stabilization (binding)
What all share (conditions): 12.5 µM; protein concentration 2 µM

The subject of assay [1] is LOC_OS01G01410-cb001. Put shortly:
(§1)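 Compounds dissolved in DMSO were added to purified rice kinase domain constructs, which had been expressed in E. coli, for differential scanning fluorimetry. Each well held 19.5 μl of 2 μM kinase in 100 mM potassium phosphate pH 7.5, 150 mM NaCl, 10% glycerol and 5 × SYPRO Orange. Fluorescence was followed from 25°C to 95°C at a rate of 0.05°C/s. Shifts in Boltzmann-fitted melting temperature are triplicate means relative to DMSO-only protein.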

Assay [2] has as its system LOC_OS01G02750-cb003. Put shortly:
as §1

For assay [3], the system named is LOC_OS01G10900-cb004. In a few lines:
as §1

Assay [4] relates to LOC_OS01G13800-cb001. In a few lines: as §1
For assay [5], the system named is LOC_OS01G14860-cb001. Put shortly: as §1
Assay [6] concerns LOC_OS01G21960-cb002. Put shortly:
as §1

In assay [7] the test system is LOC_OS01G39600-cb002. In a few lines: as §1
Assay [8] concerns LOC_OS01G48390-cb002. In a few lines:
as §1

The subject of assay [9] is LOC_OS01G51400-cb002. In a few lines: as §1
In assay [10] the test system is T1, LOC_OS01G52050-cb004.
T1 sequence (whole entry): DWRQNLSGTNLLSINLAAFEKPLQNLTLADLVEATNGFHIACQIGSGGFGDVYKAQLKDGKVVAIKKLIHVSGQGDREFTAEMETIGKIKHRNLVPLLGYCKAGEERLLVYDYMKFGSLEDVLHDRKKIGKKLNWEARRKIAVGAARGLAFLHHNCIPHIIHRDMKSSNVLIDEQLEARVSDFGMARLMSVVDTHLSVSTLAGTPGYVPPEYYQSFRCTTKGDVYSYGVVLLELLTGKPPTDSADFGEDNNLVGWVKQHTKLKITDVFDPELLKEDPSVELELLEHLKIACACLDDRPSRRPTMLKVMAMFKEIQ
Put shortly:
as §1

Assay [11] concerns LOC_OS01G57100-cb003. In a few lines:
as §1

In assay [12] the test system is LOC_OS01G60330-cb001. In a few lines: as §1
In assay [13] the test system is LOC_OS01G60700-cb002. Put shortly:
as §1

Assay [14] has as its system LOC_OS01G63280-cb003. In a few lines:
as §1

For assay [15], the system named is LOC_OS01G67340-cb003. In a few lines:
as §1

For assay [16], the system named is LOC_OS01G70970-cb002. Put shortly:
as §1

Assay [17] deals with LOC_OS02G07810-cb001. In a few lines:
as §1

The test system of assay [18] is LOC_OS02G08530-cb003. Put shortly: as §1
The subject of assay [19] is LOC_OS02G14120-cb001. Put shortly:
as §1

Assay [20] relates to LOC_OS02G17970-cb001. Put shortly: as §1

`C=C(C)[C@@H]1CC[C@]2(C)CC[C@]3(C)[C@H](CC[C@@H]4[C@@]5(C)CC[C@H](O)C(C)(C)[C@@H]5CC[C@]43C)[C@@H]12` [Lupeol]: the “thermal shift delta Tm” value in assay [1] came out at 0.2 °C; in assay [2], 0.62 °C; in assay [3] it was 0.32 °C; in [4] it was 0.74 °C; in assay [5], 0.11 °C; in [6] it was 0.67 °C. Moreover, the “thermal shift delta Tm” value in assay [7] was 0.07 °C; in assay [8] it was -0.09 °C; in assay [9], -0.11 °C; in [10], 0.44 °C; in assay [11], 0.67 °C; in assay [12], -0.59 °C. Further, the “thermal shift delta Tm” value was 0.65 °C in assay [13]; 0.13 °C in [14]; 0.51 °C in [15]; -0.32 °C in assay [16]; 1 °C in [17]; 0.21 °C in assay [18]. Moreover, the “thermal shift delta Tm” value in assay [19] is -0.18 °C; in assay [20] it was -0.66 °C.
Take `Nc1nc(N)c(N=O)c(OCC2CCCCC2)n1`: the “thermal shift delta Tm” value in assay [1] was 0.83 °C; in assay [2] it was 0.95 °C; in assay [3], 0.44 °C; in assay [4], -0.3 °C; in assay [5], 1.5 °C; in assay [6] it was 1.67 °C. In addition, the “thermal shift delta Tm” value in [7] is -1.66 °C; in assay [8], 0.08 °C; in assay [9] it was 0.44 °C; in assay [10], 1.13 °C; in assay [11], 1.14 °C; in assay [12], 2.6 °C. In addition, the “thermal shift delta Tm” value in assay [13] was determined as 1.46 °C; in [14] it was 0.91 °C; in assay [15] it was 0.46 °C; in [16], 1.27 °C; in assay [17] it was 0.51 °C; in assay [18], 0.99 °C. The results for the “thermal shift delta Tm” value in assay [19] and in [20] were 2.99 °C and 0.61 °C, respectively.
`COC(=O)c1ccc2c(c1)NC(=O)/C2=C(\Nc1ccc(N(C)C(=O)CN2CCN(C)CC2)cc1)c1ccccc1` [Nintedanib (BIBF 1120)]: the “thermal shift delta Tm” value in assay [1] was 2.25 °C; in [2], -0.82 °C; in assay [3], 0.18 °C; in assay [4], -0.11 °C; in assay [5], 1.18 °C; in [6], 0.47 °C. The “thermal shift delta Tm” value in [7] is 1.74 °C; in [8], 1.19 °C; in [9], 0.18 °C; in assay [10] it was 1.07 °C; in assay [11], 0.08 °C; in assay [12], 1.75 °C. Besides, the “thermal shift delta Tm” value in assay [13] was 0.96 °C; in [14] it was -0.1 °C; in [15], 0.48 °C; in assay [16] it was 2.57 °C; in [17], 0.27 °C; in [18], 3.05 °C. Moreover, the “thermal shift delta Tm” value is 0.3 °C in assay [19] and -0.36 °C in assay [20].
`COc1cc(OC)c(/C=C/S(=O)(=O)Cc2ccc(OC)c(NCC(=O)O)c2)c(OC)c1`: the “thermal shift delta Tm” value in [1] was 0.51 °C; in assay [2], 1.22 °C; in assay [3] it was 0.58 °C; in assay [4] it was 0.83 °C; in assay [5], 0.27 °C; in [6] it was 0.96 °C. The “thermal shift delta Tm” value in assay [7] is -0.03 °C; in assay [8] it was 0.33 °C; in [9] it was 0.1 °C; in assay [10], 0.51 °C; in assay [11], 0.72 °C; in [12], 0.72 °C. The “thermal shift delta Tm” value in assay [13] was 1.27 °C; in assay [14], 0.67 °C; in assay [15], -0.23 °C; in assay [16] it was -0.1 °C; in assay [17] it was 1.48 °C; in assay [18], 0.79 °C. Besides, the “thermal shift delta Tm” value in [19] was found to be 0.49 °C; in [20], 0.94 °C.
